Compound activity: PubChem BioAssay, National Center for Advancing Translational Sciences (NCATS)
DT40 TDP1 no CPT = qHTS for Inhibitors of human tyrosyl-DNA phosphodiesterase 1 (TDP1): qHTS in cells in absence of CPT; DT40 Tdp1-/- hTDP1 cells, no CPT, ATP luminescence, 48 h; Potency, µM (series often up to 46.2 µM), for the others: top-dose activity change, negative = growth inhibition, actives largely listed as inhibitors; actives 15% (n = 420,000); AID 686978, 2013; note: potency is the fitted concentration of half-maximal effect; % is set by controls: 0 for no effect and ±100 for the full control effect; nearly all actives have a fitted effect of over 55% in size
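Growth of hTDP1-complemented DT40 Tdp1-knockout cells is measured by ATP luminescence after at least 48 hr compound exposure at 37 °C, with DMSO substituting for the 20 nM CPT used in the parallel screen.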
IL-1B inflam inh = blocks inflammasome-driven IL-1 beta release. THP-1 LPS/ATP IL-1B secretion, AlphaLISA, 16 h; active compounds read low. actives 4.7% (n = 360,000). activity change, % at 57.5 µM; in the data active = activity change below about -50%; inconclusive = mostly about -30% to -49%; note: % is set by controls: 0 for no effect and ±100 for the full control effect
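Secreted IL-1B measured by AlphaLISA bead assay after 16 h compound exposure of THP-1 cells; compounds (final up to 57.5 uM) added 1 h before LPS (250 ng/mL) and ATP (1.25 mM) stimulation; lower signal means less secretion.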
TDP1 inh = blocks human tyrosyl-DNA phosphodiesterase 1 | actives 0.28% (n = 350,000) | Potency, µM (top dose mostly 130 µM), for inactives: at the top dose activity change, negative = inhibition, hits mostly inhibitors | recombinant TDP1, AlphaScreen DNA substrate cleavage | Q9NUW8; note: potency is the fitted concentration of half-maximal effect; % is set by controls: 0 for no effect and ±100 for the full control effect; nearly all actives have a fitted effect of over 40% in size
Target sequence (Q9NUW8 whole entry, looked up): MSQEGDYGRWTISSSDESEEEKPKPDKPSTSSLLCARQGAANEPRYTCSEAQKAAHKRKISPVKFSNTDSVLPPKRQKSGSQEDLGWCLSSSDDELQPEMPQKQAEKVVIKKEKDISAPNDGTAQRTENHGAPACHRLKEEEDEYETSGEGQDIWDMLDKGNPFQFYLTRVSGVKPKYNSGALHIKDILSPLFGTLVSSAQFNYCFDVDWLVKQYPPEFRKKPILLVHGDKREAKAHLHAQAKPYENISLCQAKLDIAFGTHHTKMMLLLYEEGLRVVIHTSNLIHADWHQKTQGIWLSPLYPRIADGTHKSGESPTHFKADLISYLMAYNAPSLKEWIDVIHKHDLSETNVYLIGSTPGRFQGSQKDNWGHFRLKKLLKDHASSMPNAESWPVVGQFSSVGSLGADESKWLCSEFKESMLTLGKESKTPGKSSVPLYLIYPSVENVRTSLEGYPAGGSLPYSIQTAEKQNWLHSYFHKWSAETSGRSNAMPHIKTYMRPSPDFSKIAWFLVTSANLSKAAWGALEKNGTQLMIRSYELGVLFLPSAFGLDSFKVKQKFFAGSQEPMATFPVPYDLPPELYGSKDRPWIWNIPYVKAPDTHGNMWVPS
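Here, a 5' biotin and 3' phosphotyrosine-FITC DNA oligonucleotide reports Tdp1 activity: intact substrate bridges AlphaScreen beads, while cleavage leaves a 3' phosphate and drops signal. All incubations at room temperature.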
HepG2 tox = kills HepG2 cells in TGF-b inhibitor counter-screen; HepG2 CAGA-GFP viability, ATP luminescence, 18 h; Potency, µM (doses to about 46.1 µM), for the others: at the top dose activity change, negative = cytotoxicity, actives largely listed as cytotoxic; actives 0.76% (n = 410,000); note: potency is the fitted concentration of half-maximal effect
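HepG2 CAGA-GFP cells (1000/well, DMEM with 1% FBS) received compound, then TGF-beta at 500 pg/mL final, and were incubated 18 hours at 37 degrees C. Viability was read by CellTiter-Glo luminescence. Media-only wells were set as complete cell-killing and DMSO as no toxicity.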
TGFb SMAD3 inh = blocks TGF-b signaling | HepG2 CAGA-GFP TGF-b/SMAD3 reporter, GFP fluorescence, 18 h; TGF-beta stimulated, 500 pg/mL final | Potency, µM (series often up to 46.1 µM), for inactives: at the highest dose activity, negative = inhibition, hits mostly inhibitors | actives 1.2% (n = 410,000); note: potency is the fitted concentration of half-maximal effect; % is set by controls: 0 for no effect and ±100 for the full control effect; nearly all actives have a fitted effect of over 65% in size
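Inhibition was scored as loss of TGF-beta-induced (500 pg/mL final, 18 hours, 37 degrees C) GFP in HEPG2 cells carrying a CAGA-GFP reporter, in DMEM with 1% FBS. Well GFP was summed per cell; Activity was normalised to unstimulated and stimulated DMSO wells, then concentration-response fitting.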
TDP1 cell CPT = DT40-hTDP1 cell growth loss with CPT; chicken DT40 Tdp1-/-;hTDP1 cells + 20 nM CPT, ATP luminescence, 48 h; Potency, µM (series often up to 46.2 µM), for inactives: top-dose activity change, negative = growth inhibition, actives largely listed as inhibitors; actives 12% (n = 420,000); note: potency is the fitted concentration of half-maximal effect; % is set by controls: 0 for no effect and ±100 for the full control effect; nearly all actives have a fitted effect of over 55% in size
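Cell growth measured by CellTiter-Glo luminescence after a minimum 48 h, 37 C compound exposure with 20 nM CPT in Tdp1-knockout DT40 cells stably expressing hTDP1, seeded 400/well; qHTS titration format.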
* = called active by the depositor; ? = inconclusive; . = not tested or not shown; [ ] = dose if it differs, or a comment. Hits are enriched below; roughly 18% of the tested compounds scored in any of these assays. Unless noted, calls come from the whole dose curve; as a rule, active = well fitted curve in the direction sought with a large enough effect; inconclusive = small, poorly fitted or top-dose-only effect, or another doubt; inactive = no such curve, though single readings can be large; an effect the other way counts as inactive or inconclusive.

SMILES	DT40 TDP1 no CPT	IL-1B inflam inh	TDP1 inh	HepG2 tox	TGFb SMAD3 inh	TDP1 cell CPT
CC1CN(CCCCN2C(=O)c3ccccc3C2=O)CC(C)O1 (stereo not drawn)	22.6%	14.6	.	-7.3%	-2.6%	-11.2%
COc1ccc(CN(Cc2ccco2)C(=O)COc2ccc(Cl)cc2C)cc1	20.6µM*	.	0.0%	31.5%	0.0%	?
CC1OC(OCC2OC(Oc3cc(O)c4c(c3)OC(c3ccc(O)cc3)CC4=O)C(O)C(O)C2O)C(O)C(O)C1O (stereo not drawn)	.	.	4.3%	.	.	.
COC(=O)c1[nH]c2ccc(Br)cc2c1NC(=O)C(C)N1CCN(C2CCCCC2)CC1 (stereo not drawn)	16.4µM*	-81.8*	3.8%	-101.7%	?	5.17µM*
CC(C)N1CCN(Cc2ccc(OCc3ccccc3)cc2)CC1CCO (stereo not drawn)	?	-3.4	0.0%	2µM*	-24.2%	?
COc1ccccc1CCC(=O)O	-1.4%	.	.	-6.2%	0.7%	-9.5%
COc1cccc(-c2cccc(NC(=O)C3CCN(CC4CCOC4)CC3)c2)c1 (stereo not drawn)	16.1%	6.4	1.5%	-3.6%	-6.7%	13.3%
COc1ccccc1NC(=O)c1c(C)cc(C)nc1SCC(=O)Nc1ccc(C)c(C)c1	?	.	6.8%	-8.5%	-0.2%	?
CCCCOc1ccc(/C=N/Nc2cc(N3CCOCC3)nc(C)n2)cc1	20.6µM*	14.3	.	-12.7%	-3.4%	18.4µM*
COc1ccccc1CNC(=O)CCc1ccccc1	18.4µM*	4.9	.	0.6%	-28.9%	?
COc1ccc(-n2nnnc2-c2ccccc2)cc1	2.91µM*	38.7	-2.5%	10.2%	4.6%	3.66µM*
Fc1cc(Cl)ccc1NC1=NCCCCC1	-3.2%	-67.2*	.	4.9%	14.0%	-12.3%
COc1cccc(-c2nc(SCc3cc(=O)c4ccc(C)c(C)c4[nH]3)n[nH]2)c1	8.2µM*	.	-2.7%	2.1%	-3.2%	?
Cc1ccsc1CN(C)C(=O)CN1C(=O)NC2(CCCCC2C)C1=O (stereo not drawn)	5.6%	0.0	-0.1%	11.9%	15.1%	-15.2%
Cc1ccc(-c2cn3c(n2)sc2cc(C(=O)NCCCN4CCCCCC4)ccc23)cc1	1.64µM*	.	-2.6%	10µM*	-101.5%	1.64µM*
C[C@H](CO)N1C[C@H](C)[C@@H](CN(C)S(=O)(=O)c2ccccc2)Oc2ccc(NC(=O)CCC(F)(F)F)cc2C1=O	-29.6%	-16.2	-0.1%	-10.5%	-13.6%	20.6µM*
CCOC(=O)c1c(C)[nH]c(-c2csc(N)n2)c1C	?	42.0	11.4%	0.0%	-27.6%	-16.7%
CCn1cc(/C=C(\NC(=O)c2ccccc2OC)C(=O)NCCN2CCOCC2)c2ccccc21	?	-6.3	.	-9.9%	-8.4%	?
COc1ccc(CNC(=O)N2CCN(c3ccccc3)CC2)cc1	-6.1%	-13.8	-0.6%	0.8%	?	4.0%
CCOc1c(CNCCSc2nnnn2C)cccc1OC	5.0%	.	8.4%	4.5%	-1.4%	-1.8%
Cc1cccc(N2CCN(C(=O)Cn3ncc4c([nH]c5ccccc54)c3=O)CC2C)c1 (stereo not drawn)	14.6µM*	.	-2.5%	6.7%	14.2%	?
Cc1ccc(S(=O)(=O)N2CCOCC2)cc1C(=O)OCC(=O)c1ccc[nH]1	-11.9%	3.8	-4.8%	4.7%	0.4%	4.9%
